High-throughput results (PubChem BioAssay)
sEH inh = soluble epoxide hydrolase (human) inhibition; recombinant human sEH enzymatic activity assay; inhibition, % at 2 µM; AID 707; 91,000 tested, 0.34% active; P34913; in the data active means inhibition above about 80%
Target sequence (P34913 whole entry, looked up): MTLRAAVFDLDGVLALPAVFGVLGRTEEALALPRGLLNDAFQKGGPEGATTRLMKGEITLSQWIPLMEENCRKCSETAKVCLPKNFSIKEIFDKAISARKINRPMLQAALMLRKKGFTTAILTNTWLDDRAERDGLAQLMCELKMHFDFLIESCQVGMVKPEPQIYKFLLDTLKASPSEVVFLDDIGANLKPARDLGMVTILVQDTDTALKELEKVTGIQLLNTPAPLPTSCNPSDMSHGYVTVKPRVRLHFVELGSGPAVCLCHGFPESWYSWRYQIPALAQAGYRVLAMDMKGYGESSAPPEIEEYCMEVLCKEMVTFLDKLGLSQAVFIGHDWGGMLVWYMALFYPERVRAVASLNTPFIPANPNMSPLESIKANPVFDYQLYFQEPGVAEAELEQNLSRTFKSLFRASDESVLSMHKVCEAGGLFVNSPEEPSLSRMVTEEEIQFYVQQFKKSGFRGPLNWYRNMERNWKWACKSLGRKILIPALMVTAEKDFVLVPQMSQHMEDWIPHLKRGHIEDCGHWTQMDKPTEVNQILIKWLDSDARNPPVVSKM
CYP2C9 act = CYP2C9 (human) activation. recombinant CYP2C9, luciferin-H conversion, luminescence; hits give high values; factor 1 = untreated enzyme, 0 = blocked. activation factor at 5 µM. P11712. AID 1024. 96,000 tested, 1.4% active;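 active means activation factor of 2 or more for CYP2C9 at a 5 µM dose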;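 further: 0 = sulfaphenazole-blocked wells and 1 = vehicle-only wells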
CYP2C9 inh = inhibitors of human CYP2C9 | 96,000 tested, 20% active | P11712 | CYP2C9 Supersomes, luciferin-H conversion, luminescence | inhibition, % at 5 µM;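 active means blocking of liver enzyme CYP2C9 beyond about 50% at 5 µM, limit read from the data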
CYP2C19 inh = inhibitors of human CYP2C19; inhibition, % at 5 µM; AID 778; 96,000 tested, 21% active; P33261; CYP2C19 Supersomes, luciferin-H EGE luminescence, 30 min;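 active means CYP2C19 inhibition above a set limit at 5 µM in the primary screen, cut at about 50% in these data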;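 further: plate controls were negative control wells for no effect and 2.5 mM tranylcypromine positive control for full effect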
sEH act = activators of human soluble epoxide hydrolase. P34913. purified human sEH enzymatic activity, activator screen. activation, % at 2 µM. 91,000 tested, 0.04% active; in the data active means activation above about 37%
CYP2C19 activ = increases human CYP2C19 enzyme activity | activation factor at 5 µM | AID 1025 | 96,000 tested, under 10 active | P33261 | recombinant CYP2C19, luciferin-H EGE luminescence; hits give high values; 0 = fully inhibited enzyme, 1 = untreated enzyme;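 active means activation factor of at least 2 at 5 µM in the primary screen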;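 further: 0 = wells with 2.5 mM tranylcypromine and 1 = vehicle-only wells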
Starred values were filed as active, the others as inactive; . = no result shown. This is a sample that favours compounds with a hit; in the whole collection about 27% have one here.

SMILES	sEH inh	CYP2C9 act	CYP2C9 inh	CYP2C19 inh	sEH act	CYP2C19 activ
Cc1cc(Cl)cc(Br)c1OCCCN1C(=O)NC(C)(C)C1=O	-8	0.6	39	90*	8	0.1
CCCCCCCN1N=C(C)C(C(=O)c2ccccc2)C1=O (stereo not drawn)	-17	0.1	94*	8	19	0.9
O=C(c1ccc(Cl)c(S(=O)(=O)N2CCOCC2)c1)N1CCN(Cc2ccccc2)CC1	12	.	.	.	-7	.
CCc1cc2c(=O)n(-c3ccc(C)cc3)cnc2s1	0	.	.	.	2	.
NC(=O)c1ccc(C(F)(F)F)n(Cc2ccc(Cl)cc2)c1=O	-2	0.8	22	51*	3	0.5
O=C(NC1=NCCS1)C1CC2CCC1C2 (stereo not drawn)	34	0.9	5	31	-33	0.7
CCN=C(Nc1cccc(F)c1)SC1CC(=O)N(c2ccc(OC)cc2)C1=O (stereo not drawn)	-4	0.4	59*	31	5	0.7
O=C(CCC(=O)N(CC(=O)NC1CCCC1)C1CCCC1)Nc1ccccn1	-3	0.9	13	24	3	0.8
NC(=O)c1ccc(C2SCC(=O)N2Cc2ccccc2)cc1 (stereo not drawn)	11	0.8	16	23	-11	0.8
CC(=O)N1CCc2cc(S(=O)(=O)NC(C(=O)Nc3ccc4c(c3)OCCO4)C(C)C)ccc21 (stereo not drawn)	.	0.5	52*	39	.	0.6
O=C(CCn1cccc1)Nc1ccc(F)cc1	10	0.7	33	62*	-11	0.4
O=C(Nc1cnn(Cc2ccc(Cl)c(Cl)c2)c1)c1nc2ncccn2n1	-6	0.7	35	7	8	0.9
CS(=O)(=O)NCc1nnc(SCC(=O)NC2CCCCC2)n1-c1ccc(F)cc1	-2	1	-2	-4	2	1
COCCNC(=O)c1ccc(C)c(S(=O)(=O)Nc2ccc(C)cc2)c1	-13	0.6	38	36	13	0.6
Cc1sc2ncnc(OCC(=O)N3CCN(S(=O)(=O)c4ccccc4)CC3)c2c1C	6	.	.	.	-4	.
Cc1cccc(OCc2nnc(SCC(=O)Nc3ccc(C)c(Cl)c3)o2)c1	-1	1	-2	-15	0	1.2
CCOc1ccc(OCc2ccc(C(=O)NCc3cccnc3)o2)cc1	-6	0.6	37	43	10	0.6
Cc1c(C(=O)NCCc2ccccc2)oc2ccc(S(=O)(=O)N3CCC4(CC3)OCCO4)cc12	-7	0.1	87*	63*	8	0.4
CCOc1ccc(S(=O)(=O)Nc2ccc(Cl)cn2)c(C)c1C	6	0.6	36	39	-6	0.6
C=CCc1ccccc1OCCn1ccnc1	1	0.1	85*	92*	-3	0.1
COc1ccccc1NC(=O)C12CC3CC(C1)CC(c1ccc(C)cc1)(C3)C2	-12	1	-4	57*	11	0.4
COc1cccc(C(=O)Nc2ccccc2)c1	3	1	-2	31	1	0.7
CC(=O)Nc1ccc(NC(=O)c2ccco2)cc1	10	1.1	-8	0	-9	1
Cc1ccc(C)c(S(=O)(=O)N2CCN(CC(=O)Nc3cc(C)on3)CC2)c1	1	2.3*	-127	12	-2	0.9
COc1ccc(-c2noc(CCC(=O)NC3CCN(Cc4ccccc4)CC3)n2)cc1	-19	0.2	84*	73*	14	0.3
SMILES	sEH inh	CYP2C9 act	CYP2C9 inh	CYP2C19 inh	sEH act	CYP2C19 activ
CC(C)(C)c1ccc(C(=O)/C=C2\NC(=O)CS2)cc1	8	0.9	6	-27	-8	1.3
O=C(C1CC1)N1CCc2cc(Br)cc(S(=O)(=O)NCc3ccc4c(c3)OCO4)c21	.	0.9	14	67*	.	0.3
Cc1cc(C)cc(N(CC(=O)N2CCOCC2)S(=O)(=O)c2ccccc2)c1	-13	.	.	.	16	.
CC(C)NC(=O)Cc1ccc(Br)cc1	14	1	-4	42	-16	0.6
CCc1nnc(NC(=O)CSc2nnc(CNc3ccc(F)cc3)n2C2CCCCC2)s1	-14	0.3	68*	57*	12	0.4
CN1CC2CCCC3(C1)C(=O)NC1(CCCCC1)N=C23 (stereo not drawn)	.	1.1	-14	1	.	1
Cc1[nH]n2c(=O)cc(Cc3ccccc3)nc2c1C#N	4	0.2	77*	-6	-1	1.1
Cc1cc(-c2ccccc2)nc(N2CCC(C(=O)NCC3CCCCC3)CC2)n1	43	.	.	.	-40	.
O=C1CCCN1c1cc(Cl)ccc1Cl	9	1.5	-48	-15	-7	1.1
NS(=O)(=O)c1ccc(CCNc2ncnc3c2c(-c2ccccc2)cn3-c2ccc(F)cc2)cc1	0	0.4	57*	23	2	0.8
Cc1cccc2nc(=S)n(C(=O)c3ccco3)n12	-19	0.2	76*	73*	17	0.3
Cc1ccc(C)c2[nH]c(=O)c(CN(CC3CCCO3)C(=O)NC3CCCCC3)cc12 (stereo not drawn)	.	0.3	72*	29	.	0.7
Cc1ccc2nc(NC(=O)CN(C)S(=O)(=O)c3cccc4nsnc34)sc2c1	10	0.8	19	23	-5	0.8
COC(=O)c1ccc(NC(=O)CCN2CCN(c3ccccc3)CC2)cc1	-3	0.4	55*	26	5	0.7
Fc1cccc(-c2oncc2-c2nnnn2-c2ccc(Cl)cc2)c1	-11	.	.	.	11	.
Cc1ccc(-c2nnc(Nc3ccc4c(c3)nc(C)n4C)c3ccccc23)cc1	1	1	-4	11	-3	0.9
CCOC(=O)C1CCCN(C(=O)c2cc(Cl)ccc2Cl)C1 (stereo not drawn)	-4	0.1	94*	97*	3	0
Nc1ncnc2nc(SCC(=O)N3CCN(c4ccccc4)CC3)[nH]c12	-2	0.8	16	22	2	0.8
COC(=O)CSc1snnc1-c1ccc(Cl)cc1Cl	7	0.6	36	77*	-9	0.2
CC(C)(C)NC(=O)CSc1ncnc2c1nnn2Cc1ccccc1Cl	-6	1.1	-7	29	6	0.7
COC(=O)c1ccc(NC(=O)CSc2nccn2CCc2ccccc2)cc1	-13	0.5	50*	76*	13	0.2
Fc1ccc(C2C3=C(Nc4ncnn42)c2ccccc2OC3c2ccncc2)cc1 (stereo not drawn)	6	0.2	77*	93*	-7	0.1
